Among the test systems are SK-MEL-2 melanoma; EKVX NSCLC; SN12C renal; UO-31 renal; TK-10 renal; ACHN renal; CAKI-1 renal; A498 renal; MOLT-4 leukemia; SR leukemia; RPMI-8226 leukemia; OVCAR-8 ovarian; OVCAR-5 ovarian; OVCAR-4 ovarian; SK-OV-3 ovarian; IGROV1 ovarian; OVCAR-3 ovarian; HS 578T breast; NCI/ADR-RES ovarian.
Common to all, as to experiment: NCI-60 one-dose screen, 48 h (100 = growth as untreated, 0 = no growth, -100 = all killed)
What all share (conditions): 10 µM unless noted

The structures appear in SMILES notation. About 83,000 compounds went through this panel and 20% of them were active in at least one assay; those are over-represented in the sample as a whole.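 Cell lines were cultured in 96-well plates, exposed to a single compound concentration, and assessed for percent growth 48 hours later.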 Unmarked numbers belong to inactive results. The source made the active and inactive calls. Rule for the calls: active = growth percent below 10; inactive = the rest.

`Cc1ccc(-c2cc3c(cc2O)C2CCCCC2(N2CCOCC2)O3)cc1` (configuration not stated): the growth in the assay on SK-MEL-2 melanoma was 101%; in the assay with EKVX NSCLC, 107%; with SN12C renal, 93.1%; with UO-31 renal, 84.5%; in the assay with TK-10 renal, 116%; in the assay on ACHN renal, 112%. In addition, the growth is 96% in the assay on CAKI-1 renal; 114% with A498 renal; 84.1% in the assay with MOLT-4 leukemia; 86% in the assay on SR leukemia; 96% in the assay with RPMI-8226 leukemia; 102% with OVCAR-8 ovarian. The growth in the assay with OVCAR-5 ovarian was 110%; in the assay on OVCAR-4 ovarian it was 91%; in the assay with SK-OV-3 ovarian, 104%; with IGROV1 ovarian, 104%; in the assay on OVCAR-3 ovarian, 110%; in the assay with HS 578T breast, 108%. For the same compound, in the assay on NCI/ADR-RES ovarian, the growth is 99.1%.

Consider `O=Cc1c[nH]c2ccc(-c3csc4ccccc34)cc12`, for which the growth was 110% with SK-MEL-2 melanoma; 55.9% with EKVX NSCLC; 75.2% in the assay with SN12C renal; 42.9% in the assay with UO-31 renal; 60.6% with TK-10 renal; 63.7% in the assay on ACHN renal. Further, the growth with CAKI-1 renal was 39.7%; in the assay on A498 renal, 43.5%; in the assay with MOLT-4 leukemia, 15.7%; with SR leukemia it was 6.86% (active); in the assay with RPMI-8226 leukemia it was 27.8%; in the assay on OVCAR-8 ovarian it was 27.6%. Further, the growth with OVCAR-5 ovarian was 86.3%; with OVCAR-4 ovarian, 94.2%; in the assay on SK-OV-3 ovarian it was 49.4%; in the assay with IGROV1 ovarian, 20.5%; in the assay on OVCAR-3 ovarian, 23.8%; in the assay with HS 578T breast, 40.4%. The growth in the assay with NCI/ADR-RES ovarian is 12.3%.

On to `CC(=O)N1N=C(c2ccc(Nc3nc(Nc4ccc(F)cc4)nc(Nc4ccc(F)cc4)n3)cc2)CC1c1cccc([N+](=O)[O-])c1` (configuration not stated), for which the growth in the assay with SK-MEL-2 melanoma was 62.5%; in the assay with EKVX NSCLC, 90.2%; in the assay with SN12C renal it was 98.1%; in the assay with UO-31 renal, 73%; in the assay with TK-10 renal, 104%; with ACHN renal it was 93%. Besides, the growth in the assay on CAKI-1 renal is 124%; with A498 renal, 78.9%; in the assay with MOLT-4 leukemia it was 8.35% (active); in the assay with SR leukemia, 22.4%; in the assay with RPMI-8226 leukemia it was 19.8%; in the assay on OVCAR-8 ovarian, 91.6%. In addition, the growth in the assay with OVCAR-5 ovarian is 75.5%; in the assay on OVCAR-4 ovarian, 47.8%; with SK-OV-3 ovarian, 110%; in the assay with IGROV1 ovarian, 76.9%; in the assay on OVCAR-3 ovarian it was 235%; with HS 578T breast, 96.5%. In addition, the growth in the assay with NCI/ADR-RES ovarian was 67.2%.

For the compound `CC1(C)CC[C@]2(C(=O)N3CCOCC3)CC[C@]3(C)C(=CC[C@@H]4[C@@]5(C)CC[C@H](OC(=O)c6cccnc6)C(C)(C)[C@@H]5CC[C@]43C)[C@@H]2C1`, the growth in the assay with SK-MEL-2 melanoma was 84.4%; with EKVX NSCLC, 88.2%; with SN12C renal it was 74.4%; in the assay on UO-31 renal, 62.9%; with TK-10 renal, 83%; in the assay on ACHN renal, 45.3%. Besides, the growth in the assay with CAKI-1 renal was 40.1%; with A498 renal, 70.3%; in the assay on MOLT-4 leukemia it was 49%; in the assay on SR leukemia it was 53.7%; with RPMI-8226 leukemia it was 35.5%; in the assay with OVCAR-8 ovarian, 76.6%. Further, the growth in the assay on OVCAR-5 ovarian was 75.5%; in the assay on OVCAR-4 ovarian, 60.7%; in the assay on SK-OV-3 ovarian, 88.2%; with IGROV1 ovarian it was 69.7%; in the assay on OVCAR-3 ovarian, 53.2%; in the assay on HS 578T breast, 86.7%. Also, the growth with NCI/ADR-RES ovarian was 89.9%.

For `COC1=C(OC)C(=O)C(OC)=C(OC)C1=O`, the growth was 118% in the assay with SK-MEL-2 melanoma; 102% in the assay with EKVX NSCLC; 94.9% in the assay with SN12C renal; 81.2% with UO-31 renal; 124% in the assay on TK-10 renal; 118% in the assay on ACHN renal. Besides, the growth was 98.9% with CAKI-1 renal; 77.2% with A498 renal; -24.5% (active) with MOLT-4 leukemia; 94.4% in the assay with SR leukemia; 102% in the assay on RPMI-8226 leukemia; 93.4% in the assay with OVCAR-8 ovarian. The growth with OVCAR-5 ovarian was 108%; with OVCAR-4 ovarian, 42.1%; in the assay with SK-OV-3 ovarian it was 110%; with IGROV1 ovarian, 101%; in the assay on OVCAR-3 ovarian, 99.3%; in the assay with HS 578T breast it was 97%. The growth in the assay on NCI/ADR-RES ovarian was 98%.

With `CCSC1=NC2C(N(CC)C(=O)N2CC)N1/N=C/C=C/c1ccccc1[N+](=O)[O-]` (configuration not stated), the growth is 50.3% with SK-MEL-2 melanoma; 46.5% with EKVX NSCLC; 19.8% in the assay with SN12C renal; 34.6% in the assay on UO-31 renal; 70.6% in the assay with TK-10 renal; 25.1% in the assay on ACHN renal. Moreover, the growth in the assay with CAKI-1 renal is 19.5%; with A498 renal, -5.18% (active); in the assay on MOLT-4 leukemia it was 15.1%; with SR leukemia, 15.1%; with RPMI-8226 leukemia it was 17.3%; with OVCAR-8 ovarian it was 8.6% (active). The growth with OVCAR-5 ovarian was 22.8%; in the assay with OVCAR-4 ovarian it was 42.6%; in the assay on SK-OV-3 ovarian, 28%; in the assay with IGROV1 ovarian, 15.3%; in the assay on OVCAR-3 ovarian it was -2.75% (active); in the assay on HS 578T breast, 6.38% (active). Also, the growth in the assay on NCI/ADR-RES ovarian is 4.68% (active).

Regarding `COc1ccc2c(c1)CCCN2c1c2ccccc2nc2ccccc12`, the growth is 35.4% in the assay on SK-MEL-2 melanoma; 45% in the assay on EKVX NSCLC; 39.5% with SN12C renal; 29.8% in the assay with UO-31 renal; 48.2% with TK-10 renal; 24.5% in the assay with ACHN renal. In addition, the growth in the assay with CAKI-1 renal was 27.8%; in the assay on A498 renal, -4.56% (active); with MOLT-4 leukemia, 15.4%; in the assay on SR leukemia, 12.5%; with RPMI-8226 leukemia, 20.5%; in the assay on OVCAR-8 ovarian, 16.6%. Moreover, the growth in the assay with OVCAR-5 ovarian was 28.3%; in the assay on OVCAR-4 ovarian, 30.4%; with SK-OV-3 ovarian it was 37.5%; with IGROV1 ovarian, 32.7%; in the assay on OVCAR-3 ovarian it was -21.7% (active); in the assay on HS 578T breast it was 10.4%. Besides, in the assay with NCI/ADR-RES ovarian, the growth is 0.746% (active).

For `N#CC1=C(c2ccc(Br)cc2)NC(SCC(=O)c2ccc(Br)cc2)NC1=O` (configuration not stated), the growth in the assay with SK-MEL-2 melanoma is 98%; with EKVX NSCLC it was 104%; with SN12C renal, 109%; in the assay with UO-31 renal it was 89.9%; in the assay with TK-10 renal, 118%; in the assay with ACHN renal, 109%. For the same compound, the growth in the assay on CAKI-1 renal was 97.1%; with A498 renal, 80.1%; with MOLT-4 leukemia it was 92%; with SR leukemia, 101%; in the assay with RPMI-8226 leukemia it was 107%; with OVCAR-8 ovarian, 103%. Further, the growth was 101% in the assay with OVCAR-5 ovarian; 101% with OVCAR-4 ovarian; 110% in the assay with SK-OV-3 ovarian; 114% with IGROV1 ovarian; 102% in the assay on OVCAR-3 ovarian; 97% in the assay with HS 578T breast. In the assay with NCI/ADR-RES ovarian, the growth was 107%.
